For 101 compounds, Potency results are on record in ChEMBL document CHEMBL1201862, “PubChem BioAssay data set” (2004).

Molecules are shown by their SMILES. The whole screen tested about 400,000 compounds, of which about 2,100 (0.53%) were called active. Roughly 14% stayed inconclusive and do not appear here. How the calls were made is not given here. The sample as a whole holds a higher share of actives than the screen did.

Sequence of Ataxin-2 (Homo sapiens) (Q99700 whole entry): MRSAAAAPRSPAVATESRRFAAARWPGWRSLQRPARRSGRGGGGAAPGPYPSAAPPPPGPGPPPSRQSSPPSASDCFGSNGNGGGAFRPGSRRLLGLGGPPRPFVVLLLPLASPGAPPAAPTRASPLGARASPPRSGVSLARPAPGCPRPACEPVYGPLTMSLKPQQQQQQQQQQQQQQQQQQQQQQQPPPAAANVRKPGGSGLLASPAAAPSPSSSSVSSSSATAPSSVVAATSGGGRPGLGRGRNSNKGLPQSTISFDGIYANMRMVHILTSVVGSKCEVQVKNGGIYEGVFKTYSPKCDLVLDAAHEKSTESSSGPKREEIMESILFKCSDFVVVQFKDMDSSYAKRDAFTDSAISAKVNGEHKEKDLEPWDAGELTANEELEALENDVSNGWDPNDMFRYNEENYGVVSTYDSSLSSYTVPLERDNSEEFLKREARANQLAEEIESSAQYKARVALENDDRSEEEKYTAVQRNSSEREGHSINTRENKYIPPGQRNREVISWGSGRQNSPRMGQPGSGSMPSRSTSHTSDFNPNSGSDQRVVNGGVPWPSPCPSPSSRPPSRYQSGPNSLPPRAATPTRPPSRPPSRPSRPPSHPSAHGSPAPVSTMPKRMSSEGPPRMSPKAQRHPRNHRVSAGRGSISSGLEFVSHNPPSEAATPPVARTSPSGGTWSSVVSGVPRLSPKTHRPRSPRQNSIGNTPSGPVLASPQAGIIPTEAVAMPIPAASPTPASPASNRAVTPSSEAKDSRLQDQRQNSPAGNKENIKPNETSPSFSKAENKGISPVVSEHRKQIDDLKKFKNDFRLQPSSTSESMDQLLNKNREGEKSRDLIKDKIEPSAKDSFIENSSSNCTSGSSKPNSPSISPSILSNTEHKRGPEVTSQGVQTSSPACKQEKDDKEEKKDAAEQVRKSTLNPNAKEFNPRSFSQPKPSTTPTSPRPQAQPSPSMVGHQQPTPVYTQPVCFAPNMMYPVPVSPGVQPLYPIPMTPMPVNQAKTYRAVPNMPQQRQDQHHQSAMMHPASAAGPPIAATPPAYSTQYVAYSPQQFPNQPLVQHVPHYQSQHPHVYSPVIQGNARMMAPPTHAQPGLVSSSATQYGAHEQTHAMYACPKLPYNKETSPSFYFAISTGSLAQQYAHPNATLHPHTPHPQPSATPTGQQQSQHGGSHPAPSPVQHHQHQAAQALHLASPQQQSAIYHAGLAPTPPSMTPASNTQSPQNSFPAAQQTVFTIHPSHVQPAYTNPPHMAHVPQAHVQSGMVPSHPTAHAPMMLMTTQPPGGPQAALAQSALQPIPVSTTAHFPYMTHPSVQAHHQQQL

This assay has as its target Ataxin-2 (Homo sapiens) (UniProt Q99700). Nature of the assay: qHTS for Inhibitors of ATXN expression. It counts as functional.
Turning to `CC(C)(C)OC(=O)N1CCC(NC(=O)c2[nH]cnc2C(=O)Nc2cccc(Cl)c2)CC1`, the Potency was 35.5 µM (active).

With `COc1ccc(-c2nc3c4ccccc4ccn3c2Cc2ccccc2)cc1OC`, the Potency is 39.8 µM (active). In the case of `Cc1cc(/C=C(\C#N)C(=O)NC2CCCCCC2)c(C)n1C`, the Potency entry is “inactive”. On to `CCOC(=O)N1CCN(C(=O)CSc2nc(O)c3cnn(-c4ccc(C)cc4)c3n2)CC1`, for which the Potency result is “inactive”. Consider `COc1ccc(NC(=O)CSc2nc3ccsc3c(=O)n2Cc2ccccn2)c(OC)c1`, for which the Potency result is “inactive”. Consider `CCCn1c(/C=C/c2cc[n+](C)cc2)nc2ccccc21`, for which the Potency result was “inactive”.

Turning to `Cc1ccc(S(=O)(=O)N2CCN(C(=O)CN3C(=O)c4ccc([N+](=O)[O-])cc4C3=O)CC2)cc1C`, the Potency result is “inactive”.

On to `COc1ccc(/C=C2\SC(=S)N(CCCC(=O)Nc3cc(C)on3)C2=O)cc1OC`, for which the Potency result is “inactive”. On to `Cc1cccc(NS(=O)(=O)c2ccc3nc(O)cc(C(=O)OC(C)C(=O)Nc4ccc([N+](=O)[O-])cc4)c3c2)c1` (stereo unspecified), for which the Potency entry is “inactive”. For `CC(NC(=O)c1ccc2ccccc2n1)c1ccc(S(N)(=O)=O)cc1` (stereo unspecified), the Potency entry was “inactive”. `COc1ccc(C(C(=O)NC2CCCCC2)N(C(=O)CCl)c2ccc(C)cc2)cc1` (stereo unspecified): the Potency is 7.08 µM (active). Turning to `COc1ccc(-c2c(C)nn3c(N4CCOCC4)cc(C)nc23)cc1OC`, the Potency entry was “inactive”. For `Cc1ccccc1NCC(=O)Nc1cc(S(=O)(=O)N2CCCCC2)ccc1C`, the Potency result is “inactive”. Consider `CCN1C(=O)c2cccc3c(S(=O)(=O)N4CCC(C)CC4)ccc1c23`, for which the Potency entry was “inactive”. `O=C(Nc1ccc2nc3n(c(=O)c2c1)CCCC3)c1cc([N+](=O)[O-])ccc1F`: the Potency was 22.4 µM (active).

On to `COc1ccc(CNC(=O)CN2C(=O)NC(C)(c3ccc(C(C)(C)C)cc3)C2=O)cc1` (stereo unspecified), for which the Potency result is “inactive”. The entry for `Cc1ccc(NC(=O)COC(=O)CSC(=S)N2CCOCC2)cc1` is “inactive”; for `COc1ccc(NC(=O)c2oc3ccccc3c2NC(=O)COc2ccccc2OC)c(OC)c1` it is 35.5 µM (active). Take `Cc1occc1C(=O)N/N=C/c1cccc2ccccc12`: the Potency result was “inactive”.

For the compound `O=C(O)CCCCCNS(=O)(=O)c1ccc2c3c(cccc13)C(=O)N2`, the Potency result was “inactive”.

For `COc1ccc(OC)c(NC(=O)CSc2c3c(nc4ccccc24)CCCC3)c1`, the Potency is 39.8 µM (active). As to `Nc1ccc(C#Cc2ccc3c(=O)c4ccccc4oc3c2)cc1`, the Potency entry was “inactive”.

With `O=C(NCc1ccco1)c1cc2ccc(O)cc2oc1=O`, the Potency result was “inactive”. Under `COCCNc1oc(/C=C/c2cccs2)nc1S(=O)(=O)c1ccccc1` stands “inactive”; under `CC(NNC(=S)N1CCCCCC1)c1ccc2ccccc2n1` (stereo unspecified), 12.6 µM (active). The figure for `Cc1cccc(N(C(=O)c2nsc(Cl)c2Cl)C(C(=O)NC2CCCC2)c2ccc(O)cc2)c1C` (stereo unspecified) is 17.8 µM (active). As to `C=CC[C@@H](CC(=O)NCCO)C(=O)N[C@H](COC(=O)[C@@H](CC=C)Cc1ccc(F)cc1)Cc1c[nH]c2ccccc12`, the Potency was 35.5 µM (active). Under `CC(=O)c1ccc(/C=C/c2nc3ccccc3n2C)o1` stands “inactive”; under `N#CC(=C(O)COC(=O)CCC1CCCCC1)c1nc2ccccc2[nH]1`, 39.8 µM (active); under `N#Cc1cc2c(nc1SCC(=O)Nc1nccs1)CCCCC2`, “inactive”.

As to `Cc1ccn2c(Nc3ccccc3C)c(-c3ccccn3)nc2c1`, the Potency is 15.8 µM (active). Take `Cc1cccc(C2=NN(c3ccccc3)[C@@H](C(=O)N3CCOC3=O)[C@@H]2c2ccc(Cl)cc2)c1`: the Potency result was “inactive”. The entry for `O=C(CCCCCn1c(=S)[nH]c2ccc(N3CCOCC3)cc2c1=O)NCc1ccc(Cl)cc1` is “inactive”; for `COc1cccc(N/C(SC)=C(/C#N)C(=O)NCc2cccs2)c1` it is “inactive”. For `COc1ccc(C2C=C(c3ccccc3)Nc3nc(NC(C)=O)nn32)cc1` (stereo unspecified), the Potency result was “inactive”. Consider `CN(CC(=O)Nc1c(Cl)cccc1Cl)C(=O)C1CC(=O)N(Cc2ccccc2)C1` (stereo unspecified), for which the Potency entry was “inactive”. As to `O=C(CN1C(=O)NC(Cc2c[nH]c3ccccc23)C1=O)Nc1ccc(F)c(F)c1F` (stereo unspecified), the Potency result was “inactive”. Consider `Cc1cccn2cc(-c3cc4ccccc4oc3=O)nc12`, for which the Potency entry was “inactive”. Regarding `NC(Cc1ccc(F)cc1)c1csc(Nc2nncc3ccccc23)n1` (stereo unspecified), the Potency is 39.8 µM (active).

Consider `Cc1ccccc1NC(=O)Nc1nnc(Cc2ccc([N+](=O)[O-])cc2)s1`, for which the Potency is 11.2 µM (active).

Turning to `Cc1nc(-c2ccc(S(=O)(=O)Oc3ccc(Cl)cc3Cl)s2)cs1`, the Potency result is “inactive”. Take `COc1ccc(C2C=C(c3ccc(Cl)cc3)Nc3nc(NC(=O)CCC(=O)O)nn32)cc1` (stereo unspecified): the Potency result is “inactive”. For `CCC1CCCCN1S(=O)(=O)c1ccc(C(=O)Nc2sc3c(c2C(=O)NC)CCC3)cc1` (stereo unspecified), the Potency entry was “inactive”. As to `O=C(O)c1cccc(CSc2nnc(-c3cccnc3)o2)c1`, the Potency result was “inactive”. For `CSCCC(NC(=O)COc1ccccc1)C(=O)N(C)Cc1ccc(Cl)cc1Cl` (stereo unspecified), the Potency result is “inactive”.

With `O=C(NCc1nc2ccccc2[nH]1)C1=C[C@@H](c2ccc(Br)cc2)C[C@@H](OCCCCO)O1`, the Potency is 31.6 µM (active). Consider `c1cncc(-c2nc(N3CCOCC3)c3c4c(sc3n2)CCC4)c1`, for which the Potency entry was “inactive”. Under `CCOc1ccccc1NC(=O)CCS(=O)(=O)c1ccc(OC)cc1` stands “inactive”.

As for `CCN1CCN(C(c2cccs2)C(C)NC(=O)C(C)C)CC1` (stereo unspecified), the Potency entry was “inactive”. As for `O=C(COc1ccccc1F)Nc1ccc(Cl)c(-c2nc3ccccc3[nH]2)c1`, the Potency is 39.8 µM (active).

For the compound `Nc1cccc2c1C(=O)N(C(=O)c1ccc(S(=O)(=O)N3CCCCCC3)cc1)C2=O`, the Potency entry was “inactive”. With `O=S(=O)(O)c1cc(O)c(N=Nc2ccc(O)cc2O)c2ccccc12`, the Potency is 22.4 µM (active).

For `COc1ccc(Nc2cc(C)c3cc(NC(=O)Cc4c(F)cccc4Cl)ccc3n2)cc1`, the Potency entry is “inactive”.

On to `Cc1ccc(CS(=O)(=O)c2ncc(Cl)c(C(=O)Nc3nc4ccc(C)cc4s3)n2)cc1`, for which the Potency is 22.4 µM (active). As for `NNC(=O)c1oc2nc(-c3ccccc3)cc(-c3ccccc3)c2c1N`, the Potency result is “inactive”. Turning to `COc1ccc(C(c2c(O)ccc3ccccc23)N2CCOCC2)c(OC)c1` (stereo unspecified), the Potency is 15.8 µM (active). On to `O=c1c(O)c(-c2ccc(O)c(O)c2)oc2cc(O)ccc12`, for which the Potency entry is “inactive”. For `COc1ccccc1NC(=O)CSc1nnc(-c2ccoc2C)o1`, the Potency result was “inactive”. In the case of `CC(C)Nc1nc(NCCOc2ccccc2Cl)c2sccc2n1`, the Potency was 22.4 µM (active).

On to `COC(=O)C1=CN(C(C)C)C=C(C(=O)OC)C1c1cc(Br)c(OC)c(OC)c1`, for which the Potency entry is “inactive”. The figure for `CCc1cc2ccc(OC)cc2nc1SCC(=O)N1CCN(C(=O)c2ccco2)CC1` is 25.1 µM (active).

As to `Cc1c(C)c2cc3c(c(C)c2oc1=O)OCN(CCc1ccccc1)C3`, the Potency result was “inactive”.

As for `COc1ccc(-c2nc3ccc(C)cn3c2CC(C)(C)C)cc1OC`, the Potency was 12.6 µM (active). As to `COc1cc(O)ccc1-c1nc2cc(C)ccn2c1Nc1ccccc1C`, the Potency was 35.5 µM (active). The figure for `C[C@]12c3[nH]c4ccc(Cl)cc4c3CCN1C(=O)[C@@H](CC(=O)NCc1cccc(C(F)(F)F)c1)C[C@@H]2C(=O)N1CCOCC1` is 20 µM (active).

As to `CC[N+]1(C)CCC(O)(/C=C/c2ccccc2)C(C(=O)/C=C/c2ccccc2)C1` (stereo unspecified), the Potency is 10.6 µM (active). Consider `O=C(N/N=C/c1sc2ccccc2c1O)c1cccc2ccccc12`, for which the Potency result was “inactive”. As for `O=C(N/N=C/c1cc(Cl)cc([N+](=O)[O-])c1O)c1ccccc1NS(=O)(=O)c1cccs1`, the Potency entry was “inactive”. For the compound `CC(=O)N1CCCc2cc(S(=O)(=O)N(C)CC(=O)Nc3ccccc3)ccc21`, the Potency entry is “inactive”. As for `CC[C@@H]1C(c2cccc(Cl)c2)=NN(c2ccc(Br)cc2)[C@H]1C(=O)N1CCOC1=O`, the Potency entry was “inactive”. As for `O=C(NCCC1=CCCCC1)C1CCC(CNc2nc(S)nc3ccccc23)CC1` (stereo unspecified), the Potency was 23.8 µM (active). Take `Cc1ccc(Cn2c(=N)n(CC(=O)c3ccc([N+](=O)[O-])cc3)c3ccccc32)cc1`: the Potency was 22.4 µM (active). Under `CCOc1ccc(-c2nnn(CCC#N)n2)cc1OC` stands “inactive”; under `N#CCCN(C(=O)CCl)c1cccc(Cl)c1`, 8.91 µM (active). Regarding `CCN1/C(=C/c2ccc3cc(C)ccc3[n+]2C)Sc2ccc3sccc3c21`, the Potency was 17.8 µM (active). As to `CCCn1c(=N)n(CC(=O)c2ccc([N+](=O)[O-])cc2)c2ccccc21`, the Potency result was “inactive”.

For `O=C(/C=C/c1ccc(Cl)c([N+](=O)[O-])c1)c1ccc(O)cc1`, the Potency was 28.2 µM (active). Take `Fc1ccc(CN2CCN(c3ncccn3)CC2)c(F)c1`: the Potency entry is “inactive”. Under `Cc1cc(Br)ccc1SCC(=O)OCC(O)=C(C#N)c1nc2ccccc2[nH]1` stands 39.8 µM (active); under `COC(=O)C1=CN(C)C=C(C(=O)OC)C1c1ccccc1Cl`, “inactive”; under `COC(=O)c1ccc(NC(=O)CS(=O)(=O)c2ccccc2)cc1`, “inactive”.

Take `O=c1nc2c(O)cccn2c2c1c(O)nc1ccccc12`: the Potency result was “inactive”. As to `COCCCn1/c(=N/C(C)=O)c(C#N)cc2c(=O)n3cccc(C)c3nc21`, the Potency entry is “inactive”. On to `CC(=O)c1sc(Nc2nc3cc4c(cc3s2)OCO4)nc1C`, for which the Potency entry was “inactive”. As to `O=C(C[C@H]1C/C=C\C[C@@H](NC(=O)OCC2c3ccccc3-c3ccccc32)C(=O)O[C@@H](c2ccccc2)CNC1=O)N[C@H](CO)Cc1ccccc1`, the Potency is 31.6 µM (active). Turning to `Cc1ccccc1-c1ccc(/C=C2/SC(N3CCOCC3)=NC2=O)o1`, the Potency entry was “inactive”.

As for `CC(=O)CCC(=O)OCC(=O)c1ccc(C(F)(F)F)cc1`, the Potency result is “inactive”.

For the compound `Cc1cc(-n2cnc(-c3cn(C)nc3C)n2)no1`, the Potency result is “inactive”. Take `Cc1cc(Cl)n2c(nc3ccccc32)c1C#N`: the Potency entry is “inactive”.

With `Cc1c(Cl)cccc1N(CC(=O)NC(C)c1ccccc1)S(C)(=O)=O` (stereo unspecified), the Potency entry was “inactive”. As for `CC(=O)O[C@@H]1C[C@H]2C(C)(C)C(=O)C=C[C@]2(C)[C@H]2CC[C@@]3(C)[C@H](c4ccoc4)OC(=O)[C@H]4O[C@]43[C@@]21C`, the Potency was 31.6 µM (active). For `CCN1C=C(C(=O)OC)C(c2cccc(OC)c2OC)C(C(=O)OC)=C1`, the Potency result was “inactive”. The entry for `COc1ccc(C2OC3=Nc4cc(C)c(C)cc4NC3=C2O)cc1` (stereo unspecified) is “inactive”; for `CC(C)CC(=O)NC(=S)NCc1ccccc1` it is “inactive”. As for `c1ccc(-c2nc(N3CCCC3)nc3ccccc23)cc1`, the Potency result was “inactive”. The entry for `COCc1cc(C)nc(SCC(=O)Nc2nc(C)cs2)c1C#N` is “inactive”; for `O=C1CS/C(=N/N=C/c2ccccc2)N1Cc1ccco1` it is “inactive”; for `C1=C(c2ccccc2)Nc2ncnn2C1c1ccccc1` (stereo unspecified) it is “inactive”. For `COc1ccc(CN2CCN(CC3CC3)CC2CCO)c(C)c1C` (stereo unspecified), the Potency result was “inactive”. Take `Cc1nn2c(nc(N3CCCCC3)c3ccccc32)c1C=O`: the Potency result is “inactive”. Take `COc1ccccc1CCn1c(N)c(C#N)c2nc3ccccc3nc21`: the Potency result is “inactive”.
